According to PubChem BioAssay (Tox21):
Several values for one entry are separate records, joined by “and”; a condition that tells them apart may be missing. Equal entries are not always repeated. Inconclusive results are not listed. Entries that show only a call come without a potency. Activity calls are given as the source filed them. Unless noted, calls follow the shape of the dose curve; as a rule, active = well fitted curve in the direction sought with a large enough effect in the repeat runs; inconclusive = weak or mixed curves; inactive = no such curve, though single readings can be large; an effect the other way counts as inactive or inconclusive.

Assays:
[1] = qHTS assay for small molecule agonists of the p53 signaling pathway (AID 651631; calls by dose curve; also: nearly all actives have a fitted effect of over 15% in size; also: potency is read from the fitted curve at half-maximal effect)
Procedure, shortened: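 Stably transfected HCT-116 cells (beta-lactamase behind p53 response elements) get compounds after a 5 h settling period; 16 h later at 37 °C, FRET substrate is loaded and fluorescence read after 2 h.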

[2] = qHTS assay for small molecule agonists of the p53 signaling pathway - cell viability (AID 651633; calls by dose curve; also: nearly all actives have a fitted effect of over 30% in size; also: potency is read from the fitted curve at half-maximal effect)
Procedure, shortened: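 Viability counter-read: CellTiter-Glo luminescence (30 min, room temperature) in the same p53RE-bla plates. These plates had been exposed to compounds for 16 h at 37 C.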

[3] = qHTS assay for small molecule disruptors of the mitochondrial membrane potential - cell viability (AID 720634; calls by dose curve; also: nearly all actives have a fitted effect of over 20% in size; also: potency is read from the fitted curve at half-maximal effect)
Procedure, shortened: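 Cells: HepG2, 2,000/well, attached overnight. Compound 1 hr, 37 C/5% CO2. +m-MPI dye, +CellTiter-Glo 30 min RT. Readout: luminescence (ATP).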

[4] = qHTS assay to test for compound auto fluorescence at 590 nm (red) in HepG2 cells (AID 720674)
Procedure, shortened: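 1 hr compound incubation on HepG2 cells, 37 C, 5% CO2; plate read ex 540 nm / em 590 nm; intensities reported as Rose Bengal sodium equivalents.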

[5] = qHTS assay to test for compound auto fluorescence at 535 nm (green) in HepG2 cells (AID 720675)
[6] = qHTS assay to test for compound auto fluorescence at 460 nm (blue) in HEK293 cells (AID 720678); also: potency is read from the fitted curve at half-maximal effect
Procedure, shortened: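 Triamterene serves as the blue fluorophore standard. Compound signal at 405/460 nm is read in HEK293 wells (2,000 cells, 10% dialyzed FBS) after overnight treatment at 37C.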

[7] = qHTS assay to test for compound auto fluorescence at 590 nm (red) in HEK293 cells (AID 720679)
Procedure, shortened: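 We plated HEK293 cells in 10% dialyzed FBS medium, let them adhere for 4-5 hr, then added 23 nL compound. Overnight at 37C and 5% CO2 preceded fluorescence measurement at 540/590nm.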

[8] = qHTS assay to test for compound auto fluorescence at 535 nm (green) in HEK293 cells (AID 720680)
[9] = qHTS assay to test for compound auto fluorescence at 460 nm (blue) in HEK293 cell free culture (AID 720681); also: potency is read from the fitted curve at half-maximal effect
Procedure, shortened: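 Blue fluorescence (Ex 405/Em 460 nm, triamterene-equivalent) was read immediately after pin transfer of compound or DMSO into medium (DMEM, 10% FBS) without cells.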

[10] = qHTS assay to test for compound auto fluorescence at 590 nm (red) in HEK293 cell free culture (AID 720683)
Procedure, shortened: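 Red-channel autofluorescence of compounds in culture medium (DMEM, 10% FBS), no cells, measured at 540/590 nm. Rose Bengal sodium is the reference fluorophore for equivalence.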

[11] = qHTS assay to test for compound auto fluorescence at 590 nm (red) in HepG2 cell free culture (AID 720684)
Procedure, shortened: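 Plate contents were MEM with 10% FBS plus test compound or DMSO, no cells. Fluorescence was recorded with 540 nm excitation and 590 nm emission.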

[12] = qHTS assay to test for compound auto fluorescence at 460 nm (blue) in HepG2 cell free culture (AID 720685); also: potency is read from the fitted curve at half-maximal effect
Procedure, shortened: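 Compound (23 nL) or DMSO pinned into cell-free MEM with 10% FBS; blue fluorescence read at 405/460 nm excitation/emission, expressed as auto-fluorescence equivalency to triamterene.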

[13] = qHTS assay to test for compound auto fluorescence at 535 nm (green) in HepG2 cell free culture (AID 720686)
[14] = qHTS assay to test for compound auto fluorescence at 460 nm (blue) in HepG2 cells (AID 720687); also: potency is read from the fitted curve at half-maximal effect
Procedure, shortened: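 Blue-channel autofluorescence (Ex/Em 405/460 nm, triamterene-equivalent) was measured after 1 hr compound exposure at 37 C, 5% CO2. Cells were HepG2, plated overnight at 37 C in MEM plus 10% FBS.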

[15] = qHTS assay for small molecules that induce genotoxicity in human embryonic kidney cells expressing luciferase-tagged ATAD5 (AID 651632); also: nearly all actives have a fitted effect of over 15% in size
Procedure, shortened: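 ATAD5-luc HEK293T, 2,000 cells/well; cpd or DMSO pin-transferred; 16 hr, 37C/5% CO2; Amplite 30 min RT; luminescence.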

[16] = qHTS assay for small molecules that induce genotoxicity in human embryonic kidney cells expressing luciferase-tagged ATAD5 - cell viability (AID 651634; calls by dose curve; also: nearly all actives have a fitted effect of over 25% in size)
Procedure, shortened: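 Fluorescence from CellTiter-Fluor, reporting protease activity within live cells, served as the viability read-out. HEK293T cells carrying luciferase-tagged ATAD5 had been treated with compound for 15.5 hr at 37C.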

[17] = qHTS assay for small molecule disruptors of the mitochondrial membrane potential (AID 720635); also: potency is read from the fitted curve at half-maximal effect
Procedure, shortened: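 Mitochondrial membrane potential tracked with Mito-MPS dye, red aggregates (ex 540/em 590 nm) against green monomers (ex 490/em 535 nm). Compound treatment 1 hr at 37C, dye 30 min in HepG2.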

[18] = qHTS assay to test for compound auto fluorescence at 535 nm (green) in HEK293 cell free culture (AID 720682)
Procedure, shortened: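 Using fluorescein as calibrant, autofluorescence was quantified at 485/535 nm in cell-free DMEM containing 10% FBS after pintool addition of compound or vehicle.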

[19] = target: Glucocorticoid receptor (Homo sapiens) (UniProt P04150); assay: qHTS assay to identify small molecule agonists of the glucocorticoid receptor (GR) signaling pathway (AID 720691; active = well fitted activation curve with a large enough effect in the signal ratio in the repeat runs, not every such curve was filed as active; the % refers to the signal ratio); details: GR-bla HeLa, beta-lactamase reporter ratio, 18 h; activation: at 62.4 µM (top of the series)
Procedure, shortened: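 Fluorescence intensity from LiveBLAzer B/G FRET substrate (2 h, room temperature) reports beta-lactamase expression driven by the glucocorticoid response element in GR-bla HeLa cells after 18 h compound exposure at 37 C.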

[20] = target: Glucocorticoid receptor (Homo sapiens) (UniProt P04150); assay: qHTS assay to identify small molecule antagonists of the glucocorticoid receptor (GR) signaling pathway (AID 720692; active = well fitted inhibition curve with a large enough effect in the signal ratio in the repeat runs, not every such curve was filed as active; the % refers to the signal ratio)
Procedure, shortened: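 HeLa GR-bla cells; cmpd + dex 5 nM final, 18 h 37 C; LiveBLAzer B/G FRET substrate 2 h RT; fluorescence intensity read. Antagonist mode, qHTS.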
Tags tell the direction and shape of the fitted curve or compound fluorescence and quenching.

Chain of Glucocorticoid receptor (Homo sapiens) (P04150 whole entry, looked up): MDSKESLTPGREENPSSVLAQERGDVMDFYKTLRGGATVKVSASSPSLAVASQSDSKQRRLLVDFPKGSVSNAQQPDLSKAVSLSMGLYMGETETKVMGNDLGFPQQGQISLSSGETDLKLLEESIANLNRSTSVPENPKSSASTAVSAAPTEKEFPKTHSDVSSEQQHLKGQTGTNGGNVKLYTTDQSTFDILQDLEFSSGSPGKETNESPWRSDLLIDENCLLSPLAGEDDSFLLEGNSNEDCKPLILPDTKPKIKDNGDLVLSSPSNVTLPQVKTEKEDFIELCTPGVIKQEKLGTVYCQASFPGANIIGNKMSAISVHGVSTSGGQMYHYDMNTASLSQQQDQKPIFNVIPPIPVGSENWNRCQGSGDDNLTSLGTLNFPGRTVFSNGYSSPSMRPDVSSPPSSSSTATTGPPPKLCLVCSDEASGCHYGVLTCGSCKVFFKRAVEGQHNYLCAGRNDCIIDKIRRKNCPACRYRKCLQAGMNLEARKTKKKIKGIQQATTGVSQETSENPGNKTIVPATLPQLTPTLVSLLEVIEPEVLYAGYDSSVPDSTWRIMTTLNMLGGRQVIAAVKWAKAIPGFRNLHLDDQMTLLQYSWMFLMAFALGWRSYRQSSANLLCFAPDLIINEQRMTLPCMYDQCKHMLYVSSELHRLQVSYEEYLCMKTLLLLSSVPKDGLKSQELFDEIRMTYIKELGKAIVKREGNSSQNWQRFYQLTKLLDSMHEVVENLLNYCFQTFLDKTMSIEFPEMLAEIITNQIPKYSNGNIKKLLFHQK

SMILES | Potency [1] | Potency [2] | Potency [3] | outcome [4] | Potency [5] | Potency [6] | outcome [7] | outcome [8] | Potency [9] | outcome [10] | outcome [11] | Potency [12] | Potency [13] | Potency [14] | Potency [15] | Potency [16] | Potency [17] | outcome [18] | Potency [19] | Potency [20]
CN1CCc2cc3c(cc2C1O)OCO3 (configuration not stated) | 61.5 µM (active) | inactive | inactive | inactive | inactive | 35.5 µM [fluorescent] (active) | inactive | inactive | 39.8 µM (active) | inactive | inactive | 39.8 µM [fluorescent] (active) | inactive | 39.8 µM [fluorescent] (active) |  |  |  |  |  | 
CO/N=C(\C(=O)OC)c1ccccc1CO/N=C(\C)c1cccc(C(F)(F)F)c1 | 1.09 µM (active) |  |  | inactive | inactive | inactive | inactive | inactive | inactive | inactive | inactive | inactive | inactive | inactive | inactive | inactive | 9.69 µM (active) | inactive |  | 
O=C1C2(Cl)C3(Cl)C4(Cl)C(Cl)(Cl)C5(Cl)C3(Cl)C1(Cl)C5(Cl)C24Cl (configuration not stated) | 60.1 µM (active) | 37.9 µM (active) | 1.9 µM (active) | inactive | inactive | inactive | inactive | inactive | inactive | inactive | inactive | inactive | inactive | inactive | inactive |  | 536 nM (active) and 585 nM (active) | inactive |  | 
COC(=O)c1ccccc1S(=O)(=O)NC(=O)Nc1nc(C)nc(OC)n1 | inactive | inactive | inactive | inactive | inactive |  | inactive | inactive | inactive | inactive | inactive | inactive | inactive | inactive |  |  |  | inactive |  | 
CC1CN1 (configuration not stated) | inactive | inactive | inactive | inactive | inactive | inactive | inactive | inactive | inactive | inactive | inactive | inactive | inactive | inactive |  |  | inactive | inactive |  | 
CCCCC(CC)COC(=O)OOC(C)(C)C (configuration not stated) | inactive | inactive |  | inactive | inactive |  | inactive | inactive | inactive | inactive | inactive | inactive | inactive | inactive | inactive |  |  | inactive |  | 
CC(C)Br | inactive | inactive | inactive | inactive | inactive | inactive | inactive | inactive | inactive | inactive | inactive | inactive | inactive | inactive |  | inactive |  | inactive | inactive | inactive
Nc1ccccc1-c1ccccc1 | inactive | inactive | inactive | inactive | inactive | inactive | inactive | inactive | inactive | inactive | inactive | inactive | inactive | inactive | inactive |  |  | inactive | inactive | 
CCOP(=S)(OCC)Oc1cc(C)nc(N(CC)CC)n1 | inactive | inactive |  | inactive | inactive |  | inactive | inactive | inactive | inactive | inactive | inactive | inactive | inactive |  | inactive | 48.6 µM (active) |  | inactive | 
BrCC(Br)(Br)Br | 7.11 µM (active) | inactive | inactive | inactive | inactive | inactive |  | inactive | inactive | inactive | inactive | inactive | inactive | inactive |  |  |  | inactive |  | 
C#CCO | inactive | inactive |  | inactive | inactive | inactive |  | inactive | inactive | inactive | inactive | inactive | inactive | inactive | inactive | inactive |  | inactive | inactive | inactive
COCCC#N | inactive | inactive | inactive | inactive | inactive | inactive | inactive | inactive | inactive | inactive | inactive | inactive | inactive | inactive | inactive |  | inactive | inactive | inactive | inactive
CCC(C)Br (configuration not stated) | inactive | inactive |  | inactive | inactive | inactive |  | inactive | inactive | inactive | inactive | inactive | inactive | inactive | inactive | inactive |  | inactive |  | 
O=C(NC(=O)c1ccccc1Cl)Nc1ccc(OC(F)(F)F)cc1 | inactive | inactive |  | inactive | inactive | inactive |  | inactive | inactive | inactive | inactive | inactive | inactive | inactive | inactive |  | inactive | inactive | inactive | inactive
CCN(CC)C(=O)N[C@@H]1C=C2c3cccc4[nH]cc(c34)C[C@@H]2N(C)C1 | inactive | inactive | inactive | inactive | inactive | inactive | inactive | inactive | inactive | inactive | inactive | inactive | inactive | inactive | inactive |  | 1.68 µM (active) | inactive | inactive | inactive
